Data on 111 compounds can be found in ChEMBL document CHEMBL4513216, “Probing the Open Global Health Chemical Diversity Library for Multistage-Active Starting Points for Next-Generation Antimalarials” (ACS Infect Dis, 2020).

The whole screen tested about 68,000 compounds, of which about 2,700 (4%) showed an effect of 50% or more. The sample holds strong results, similar compounds and a random draw of the others, so the mix is not that of the screen.

The assay deals with Plasmodium berghei. Kind of assay: Screen against P. berghei liver stage (PbLuc), transformed with Luciferase, at 2uM. The following applies: tested at 2 uM. In kind it is functional, HepG2.
For the compound `CC(NC(=O)c1ccoc1)C(=O)N(C)Cc1cccc(C(F)(F)F)c1` (stereo unspecified), the INHIBITION is listed as 2.51%.
Under `Cc1ccc(C(=O)N2CCC3(CCC(=O)N(CC(C)O)C3)CC2)c(O)c1` (stereo unspecified) stands -0.85%; under `Cc1c(F)cccc1S(=O)(=O)N(C)CC(C)O` (stereo unspecified), 52.38%; under `Cc1noc(C)c1CN(C)Cn1c(=O)oc2ccccc21`, -5.31%.
Under `CC(CNC(=O)c1c[nH]nn1)Oc1cccc(Br)c1` (stereo unspecified) stands -10.85%; under `CN(C)S(=O)(=O)c1ccc(-c2nc(C#N)c(NC(C)(C)C)o2)o1`, 1.3%; under `CC(C)COCCC(=O)Nc1c(-c2ccc(F)cc2)ncn1C`, 60.43%.
Then `COCCCN1CCc2cncnc2C1`, with -12.48%; and `Cc1cncc(Oc2ccc(CN)cc2)n1`, with 32.31%.
Turning to `O=C(C1CCCO1)N1CCc2ncnc(NC3CCC3)c2CC1` (stereo unspecified), the INHIBITION worked out at 46.32%.
Under `O=C1COc2ccc(C(=O)NS(=O)(=O)c3cc(F)ccc3F)cc2N1` stands -9.66%; under `CCc1n[nH]c(C2CN(Cc3nnc(C4CC4)n3C)CCO2)n1` (stereo unspecified), 51.32%; under `Cc1ccc2c(c1)C(=O)NCC1(CCN(C(=O)c3sccc3C)CC1)O2`, 46.15%.
As to `O=C(Nc1ccc(F)c(Br)c1)N1CCCC1`, the INHIBITION is on record as -5.87%.
Then `O=C(Cc1ccsc1)N1C[C@@H]2OCCN(c3cnccn3)[C@@H]2C1`, with 21.42%; and `COCC1Cn2nnc(-c3cnn(C)c3)c2CN1Cc1ccc(C)s1` (stereo unspecified), with 52.77%; and `O=C(NCc1nnc2n1CCCC2)c1ccc(C2CCCO2)s1` (stereo unspecified), with 29.22%.
On to `N[C@@H]1CCC[C@@H](Oc2ccc(F)cc2Oc2ccccc2)[C@@H]1O`, for which the INHIBITION turned out to be 61.99%.
Then `NC(=O)c1cc(-c2cccc(C(=O)O)c2)cs1`, with 67.28%; and `Cc1nc(O)cc(C2CCCN(C(=O)CN(C)c3ccccc3)C2)n1` (stereo unspecified), with -14.36%; and `CC1c2ncc(Cn3cncn3)n2CCN1C(=O)Cc1cccs1` (stereo unspecified), with 28.77%.
Under `CN1C[C@@H](N)C[C@H]1C(=O)N1CCC(Cc2ccc(F)cc2)CC1` stands 29.87%.
Under `CN(C)C(=O)c1ccccc1NC(=O)N[C@@H]1c2ccccc2C[C@@H]1O` stands 42.32%; under `Cc1cccc(CN2CCn3cc(CNC(=O)CC4CC4)nc3C2)n1`, 17.24%.
For the compound `CN(CC(=O)N1CCOC(CCc2ccccc2)C1)Cc1ccccn1` (stereo unspecified), the INHIBITION is 3.94%.
Under `COCCNC(=O)Cn1cc(NC(=O)c2ccc(C(C)(C)C)cc2)cn1` stands -38.81%; under `COc1ccc(CNc2c(C)nn(C(C)C)c2C)cc1OC`, -4.19%.
Then `O=C(NC1CCN(C2CC2)CC1)c1cc(Cl)ccc1-n1cnnn1`, with 19.04%; and `CCCN1CCN(C(=O)Cn2nc(C(F)(F)F)c(Br)c2C2CC2)CC1`, with -3.36%.
Under `CC(=O)N[C@H]1C[C@@H](c2nc(-c3ccc4c(c3)OCO4)no2)N(C)C1` stands 57.31%; under `CN(Cc1ccco1)C(=O)c1ccc(=O)n(C)c1`, 1.13%; under `O=C1CC[C@H]2CN(Cc3ncc[nH]3)CC[C@H]2N1CC1CCNCC1`, 17.37%.
As for `CC(C)N1CCC(CC(=O)NCCc2cc(O)ncn2)CC1`, the INHIBITION was 60.59%.
Under `CCc1nnc2n1CCN(C(=O)c1ccc3nc(C)c(C)nc3c1)C2` stands -72.78%; under `CN1CCC2(CC1)CN(C(=O)c1cccnc1)Cc1ccccc12`, -19.51%; under `CC(C(=O)N1CCc2sccc2C1)N1CCC(S(N)(=O)=O)CC1` (stereo unspecified), 44.37%.
Then `Cc1nc(N2CCOCC2)nc2c1CCN(C(=O)C1CCCCC1)CC2`, with 36.99%.
Then `CC(C)c1nnc2ccc(N3CCC(C(=O)O)CC3)nn12`, with 16.54%; and `CCc1cc(NCCN2CCNC2=O)n2nc(C)c(C)c2n1`, with -35.07%; and `CC(C)Cc1nc(CO)n(-c2ccc3c(c2)OCCO3)n1`, with 31.8%.
As for `CC1COCCN1Cc1nc(-c2ccc(F)cc2)no1` (stereo unspecified), the INHIBITION was determined as -24.5%.
Then `CN(C(=O)C1CCN(Cc2cnc3ccccn23)CC1)c1ccccc1`, with 4.07%; and `CCn1c(Cn2cncn2)nnc1C1CCN(C2CCOCC2)CC1`, with 50.32%.
Under `CCC(=O)N1CCN(Cc2cnc(C)nc2)[C@H]2CS(=O)(=O)C[C@H]21` stands -36.29%.
Under `CCC(=O)Nc1cccc(OCC(=O)N(C)Cc2ccon2)c1` stands 19.91%; under `Cc1cc(C)n(NC(=O)c2ccc(Cl)cc2Cl)c(=O)c1`, -3.05%; under `Cc1cc(=O)[nH]c(SCC(=O)N(C)CC2Cc3ccccc3CN2C)n1` (stereo unspecified), -15.36%.
With `COc1cccc(CNCc2c(C)nn(C)c2N(C)C)c1`, the INHIBITION was -32.89%.
Under `COc1cc(CNC(C)c2cccc(Cl)c2)cc(OC)c1OC` (stereo unspecified) stands 27.88%; under `Cc1ccc(-c2nc(CN3CCc4nn(C)c(=O)cc4C3)co2)cc1`, 62.46%; under `Cc1ccc(C)n1-c1c(C(=O)NCC(C)N(C)C)cnn1C` (stereo unspecified), 28.5%.
Under `CCc1ncc(CN2CCN(c3cc(NC4CC4)nc(N)n3)CC2)cn1` stands -18.65%.
Then `O=C(NCCc1nnc2n1CCC2)NCC1(c2cccc(F)c2)CC1`, with -14.15%; and `O=C(c1cccnc1)N1CCC2(CCN(C(=O)N3CCCC3)CC2)C1`, with -11.34%.
Take `CCc1nc(CN2CCN(C(C)c3nc(C4CC4)no3)CC2)no1` (stereo unspecified): the INHIBITION is reported as 13.91%.
Then `COCCNC(=O)C1(Cc2ccccc2-c2ccncc2)CCOCC1`, with 52.82%; and `COc1ccc(CNC(C)c2cccc(Br)c2)c(OC)c1OC` (stereo unspecified), with 0.8%; and `CCc1cc(NCCCC2CCOC2)n2nccc2n1` (stereo unspecified), with -3.6%.
Then `CCCN1CCN(C(=O)c2ccc3ccccc3n2)[C@H]2CS(=O)(=O)C[C@H]21`, with 57.21%; and `CC(C)CN1CCC2(COCc3cnc(-c4ccccc4)nc32)C1` (stereo unspecified), with 5.22%; and `CN(C)C(CNCc1nc(-c2ccsc2)no1)c1ccsc1` (stereo unspecified), with 6.82%.
Then `CC(C)n1nc(CN2CCOCC2)c2c1CN(Cc1ccsc1)C2`, with 72.91%; and `CCC(=O)CNC(=O)CCn1nc2ccccn2c1=O`, with -12.95%; and `CCn1c(C)nnc1CN(C)C1CCN(CCn2cccn2)C1` (stereo unspecified), with -53.72%.
`Cc1nc2sccn2c1C(=O)N1CCc2[nH]cnc2C1`: the INHIBITION is listed as -13.03%.
As to `CN1CCCN(C(=O)NCCNc2cnccn2)CC1`, the INHIBITION was 12.88%.
Then `O=C(NCCn1ccnc1)N1CCN(Cc2cccnc2)CC1`, with 58.96%.
Then `Cc1nc(CCNC(Cc2ccncc2)C(F)(F)F)cs1` (stereo unspecified), with -2.89%; and `Cc1ccc(CN2CCc3onc(C(=O)Nc4cccnc4)c3C2)o1`, with 34.37%; and `COC(=O)CNC(=O)c1ccn(-c2ccc(Cl)c(Cl)c2)n1`, with -14.28%.
Then `COCc1nn(CC2CC2)c2c1CN(Cc1cccs1)CC2`, with 51.26%; and `O=c1[nH]c2nc(NCC3CCCO3)ncc2c(=O)n1-c1ccc(F)cc1` (stereo unspecified), with 24.34%.
On to `CS(=O)(=O)N1CCC(NC(=O)COc2ccc(Cl)cc2)CC1`, for which the INHIBITION is on record as 54.86%.
Take `O=C(C1CCCc2[nH]ncc21)N1CCCC1` (stereo unspecified): the INHIBITION is recorded as -10.01%.
Then `Cc1cc(Cc2ccccc2F)cc(C2CCCNC2)n1` (stereo unspecified), with 4.91%; and `O=C1N(Cc2ccc(F)c(F)c2)CCCC1(O)CNCc1cccnc1` (stereo unspecified), with -0.06%; and `CCN(Cc1nnsc1Cl)C(C)c1ccc(C#N)cc1` (stereo unspecified), with 56.49%.
Turning to `COCCN1CCC2(CCN(c3ncccn3)CC2)C1=O`, the INHIBITION was 0.2%.
Take `COc1cccc(CN(C)Cc2cccc(C#N)c2)c1OC`: the INHIBITION was 3.3%.
`Cc1nc(COC[C@]23COC[C@H]2CN(Cc2ccoc2)C3)cs1`: the INHIBITION is given as 18.57%.
Under `COc1cccc2c1OCC(C(=O)NCCCn1nc(C)c(Cl)c1C)C2` (stereo unspecified) stands 50.59%; under `CCOCCC1(CNC(=O)c2ccc(C)nc2)CCCC1`, -9.5%.
Under `Cc1cc(C)n(C2CN(CC(O)c3ccc(F)cc3)C2)n1` (stereo unspecified) stands -26.11%; under `O=C(CC1CCCC1)N1CCN(c2ccc(-n3cncn3)nn2)CC1`, 59.76%; under `O=C1N(c2ccsc2)CCC12CCCN(CC1CC1)C2` (stereo unspecified), 7.77%.
With `COc1cc(N2C[C@@H]3COC[C@@H](Cc4nnc(C)o4)[C@@H]3C2)ncn1`, the INHIBITION is on record as 21.27%.
Under `O=C(NC1CCCCNC1=O)c1cc2ccccc2[nH]c1=O` (stereo unspecified) stands -0.79%; under `CC1(C)CC(=O)N(CC(=O)Nc2ccon2)c2ccccc21`, 40.97%; under `O=S(=O)(c1ccccc1F)N1CCCCC1c1cc[nH]n1` (stereo unspecified), -16.62%.
Then `O=C1[C@@H]2CC[C@@H](CN(c3ncnc4ccsc34)C2)N1CC1CC1`, with 62.51%.
Under `Cc1cc(S(=O)(=O)N2CC[C@@H](O)C2)c(Cl)cc1F` stands -54.78%.
On to `CCn1nc(C)c2nc(C)nc(NCCc3ccc(C)cc3)c21`, for which the INHIBITION is recorded as 9.79%.
Under `O=C(c1cscn1)N1CCN2C[C@H](OCc3cccnc3)C[C@H]2C1` stands 50.12%.
Regarding `CC(C)Oc1cc(N2CCC(N3CCC(O)CC3)CC2)nc(N)n1`, the INHIBITION is on record as 2.39%.
For `CC(C)CC(=O)NCC(O)c1c(F)cccc1F` (stereo unspecified), the INHIBITION amounted to 14.96%.
Under `Cc1cc(C)c(C(=O)N2CCOC(CCN(C)C)C2)o1` (stereo unspecified) stands -36.52%.
As to `c1ccc(C2CCCN(Cc3cc4n(n3)CCNC4)CC2)cc1` (stereo unspecified), the INHIBITION is on record as 9.57%.
Under `CCc1ccc(OCCn2cccn2)cc1` stands -3.72%; under `Cc1cc(C(=O)NCC(O)c2ccc(Cl)s2)c(C)o1` (stereo unspecified), 57.75%; under `O=C(NCCNc1ncccn1)C1CC(=O)N(CC2CC2)C1` (stereo unspecified), 4.96%.
Under `CCOCCC(=O)N(Cc1ccncc1)C(C)CC` (stereo unspecified) stands -35.26%; under `Cc1ccc(C(=O)N2CCOCC2)cc1NCc1ccsc1`, 21.24%; under `COc1cc(N2C[C@H]3CC[C@@H](C2)N(CC2CCC2)C3=O)ncn1`, 8.26%.
Under `COCCN1CCC2(CC1)CN(CCn1cccn1)C(=O)CO2` stands 20.2%; under `CSc1nc2ccsc2c(=O)n1CC(=O)N1CCCCC1C` (stereo unspecified), -24.07%; under `CCOCC1CN(S(C)(=O)=O)Cc2cnn(C)c21` (stereo unspecified), 18.97%.
In the case of `Cn1ncnc1CNC1CCc2cc(Cl)ccc21` (stereo unspecified), the INHIBITION came to 74.44%.
Under `CCS(=O)(=O)N(C)CCCNC(=O)c1cc(Cl)cc2cccnc12` stands 61.08%; under `O=C(c1ccco1)N1C[C@@H]2CCN(c3cccnc3)C[C@@H]2C1`, -19.54%.
Then `N#Cc1nc(COc2ccc3c(c2)OCO3)oc1NC1CC1`, with 51.42%.
Under `O=C(NC1CCCC1)c1ccc(C2CCCNC2)nc1` (stereo unspecified) stands 12%.
